In PubChem BioAssay:
Activity calls are given as the source filed them. Unless noted, the rule behind the calls is not given here.

What was measured:
[1] = test system: Wnt5a (protein binding on small-molecule microarray); test: small molecules binding Wnt5a protein – biophysical, small-molecule microarray, 635/667 nm fluorescence, primary screen (AID 1142); settings: 635 nm fluorescence, higher = more signal;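 note: fluorescence read at 667 nm with signal to noise per printed feature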
[2] = ATP-based viability of Huh7 replicon cells – cell-based, CellTiter-Glo luminescence, basal, 48 h, cytotoxicity control for HCV replication inhibitor project, primary screen (AID 1143); settings: higher = more signal, called active from +8 up or from −8 down;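 note: Huh7 hepatoma cells carrying a hepatitis C replication reporter with no stimulus; test concentration not given here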
[3] = Pseudomonas biofilm growth suppression – PAO1 strain, BacTiter-Glo luminescence, LB-PBS, primary screen (AID 1144); settings: P. aeruginosa PAO1 biofilm, 12 h, higher = more signal
[4] = basal CRE-LacZ reporter activity in PC12 – cell-based, unstimulated, primary screen (AID 1145); settings: no forskolin, luminescence, 4.5 h, higher = more signal, called active from +8 up or from −8 down
[5] = forskolin-driven CRE-LacZ activity in PC12 – cell-based, CRE-LacZ reporter, forskolin-stimulated, primary screen (AID 1146); settings: luminescence, 4.5 h, higher = more signal, called active from +8 up or from −8 down;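 note: PC12 cells with 6xCRE LacZ reporter stimulated by forskolin 10 µM; beta-galactosidase reporter signal reflecting CREB driven transcription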
[6] = molecular target: Streptavidin (Streptomyces avidinii) (UniProt P22629); test: compounds binding control protein streptavidin – biophysical, small-molecule microarray, 635/667 nm fluorescence, artefact control for SMM compound annotation, primary screen (AID 1147); settings: higher = more signal;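 note: signal reflects streptavidin binding to arrayed compounds as a control protein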
Streptavidin (Streptomyces avidinii), sequence (P22629 whole entry, looked up): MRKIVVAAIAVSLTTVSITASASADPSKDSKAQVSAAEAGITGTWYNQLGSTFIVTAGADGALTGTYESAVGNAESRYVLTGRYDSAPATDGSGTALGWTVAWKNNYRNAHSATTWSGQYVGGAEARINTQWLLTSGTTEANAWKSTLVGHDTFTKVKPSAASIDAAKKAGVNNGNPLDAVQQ

[7] = probe aInhba binding on compound microarray – biochemical, small-molecule microarray, 635/667 nm fluorescence, primary screen (AID 1148); settings: higher = more signal;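 note: score merges 667nm spot fluorescence with signal-to-noise for antibody binding to printed compounds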
Torsin-1A (Homo sapiens) [8] = molecular target: Torsin-1A (Homo sapiens) (UniProt O14656); test: TOR1A wild-type binding on microarray – cell lysate, small-molecule microarray, lysate, 635/667 nm, primary screen (AID 1149); settings: COS7 hTOR1A-WT lysate, 635 nm fluorescence, higher = more signal
Torsin-1A (Homo sapiens), sequence (O14656 whole entry, looked up): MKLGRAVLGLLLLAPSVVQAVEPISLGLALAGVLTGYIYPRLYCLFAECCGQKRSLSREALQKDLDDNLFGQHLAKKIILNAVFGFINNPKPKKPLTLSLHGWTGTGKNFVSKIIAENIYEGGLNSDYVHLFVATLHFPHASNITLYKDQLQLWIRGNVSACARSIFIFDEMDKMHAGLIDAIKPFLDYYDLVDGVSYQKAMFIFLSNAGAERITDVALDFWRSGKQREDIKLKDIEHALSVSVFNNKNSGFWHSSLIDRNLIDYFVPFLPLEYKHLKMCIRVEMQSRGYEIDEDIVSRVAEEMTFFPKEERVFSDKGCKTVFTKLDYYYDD

Torsin-1A (Homo sapiens) [9] = molecular target: Torsin-1A (Homo sapiens) (UniProt O14656); test: torsin A mutant lysate binding on microarrays – cell lysate, small-molecule microarray, COS7 lysate, 635/667 nm fluorescence, primary screen (AID 1150); settings: COS7 hTOR1A mutant lysate, 635 nm fluorescence, higher = more signal;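 note: score pools 667 nm emission and signal to noise measuring lysate protein binding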
[10] = test system: Sonic hedgehog protein (Shh); test: Sonic hedgehog microarray binding compounds – biochemical, small-molecule microarray, 635/667 nm fluorescence, primary screen (AID 1151); settings: 635 nm fluorescence, higher = more signal;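 note: Shh protein binding to compounds spotted on small-molecule microarray slides; score combines spot fluorescence intensity with signal-to-noise across triplicate slides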
[11] = optical density shifts of acrAB sulA E. coli – strain DRC41, OD650, 48 h, E. coli filamentation inducer project, primary screen (AID 1152); settings: higher = more signal, called active from +8 up or from −8 down;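 note: E. coli MC1000 strain DRC41 lacking acrAB efflux pump and sulA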
[12] = probe aLefty1 binding on compound microarray – biochemical, small-molecule microarray, 635/667 nm fluorescence, primary screen (AID 1153); settings: higher = more signal;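 note: score merges spot fluorescence with signal-to-noise ratio from the scanned slide images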
[13] = plasmodial surface anion channel blockers, osmotic lysis – cell-based, P. falciparum Indochina, OD700, 1 h, primary screen (AID 1154); settings: P. falciparum Indochina infected RBC osmotic lysis, higher = more signal, called active from +8 up or from −8 down
[14] = plasmodial surface anion channel blockers, osmotic lysis – cell-based, P. falciparum Indochina, OD700, 2 h, primary screen (AID 1155);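 note: lysis reports solute entry through the parasite surface anion channel PSAC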; settings: P. falciparum Indochina infected erythrocytes, higher = more signal, called active from +8 up or from −8 down
[15] = changes in parasitized red cell lysis, either direction – P. falciparum Indochina, OD700, 3 h, PSAC antagonist project, primary screen (AID 1156); settings: P. falciparum-infected erythrocytes, osmotic lysis, higher = more signal, called active from +8 up or from −8 down
[16] = plasmodial surface anion channel blockers, osmotic lysis – cell-based, P. falciparum Indochina, OD700, 18 h, primary screen (AID 1157); settings: P. falciparum Indochina infected erythrocytes, osmotic lysis OD700, 18 h; higher = more signal, called active from +8 up or from −8 down
[17] = S6 kinase pathway phospho-S6 level changes – cell-based, A549, cytoblot, luminescence, serum-stimulated, primary screen (AID 1158); settings: 5 h, higher = more signal;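 note: serum-stimulated A549 lung adenocarcinoma cells; signal is phosphorylated S6 detected by cytoblot immunostaining with HRP secondary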
[18] = molecular target: NADPH oxidase 2 (Homo sapiens) (UniProt P04839); test: compounds shifting NOX2 Amplex Red fluorescence – cell-based, HEK293-NOX2, PMA-stimulated, NOX inhibitor project, primary screen (AID 1159); settings: 45 min, higher = more signal, called active from +8 up or from −8 down; note: test concentration not given here
NADPH oxidase 2 (Homo sapiens), sequence (P04839 whole entry, looked up): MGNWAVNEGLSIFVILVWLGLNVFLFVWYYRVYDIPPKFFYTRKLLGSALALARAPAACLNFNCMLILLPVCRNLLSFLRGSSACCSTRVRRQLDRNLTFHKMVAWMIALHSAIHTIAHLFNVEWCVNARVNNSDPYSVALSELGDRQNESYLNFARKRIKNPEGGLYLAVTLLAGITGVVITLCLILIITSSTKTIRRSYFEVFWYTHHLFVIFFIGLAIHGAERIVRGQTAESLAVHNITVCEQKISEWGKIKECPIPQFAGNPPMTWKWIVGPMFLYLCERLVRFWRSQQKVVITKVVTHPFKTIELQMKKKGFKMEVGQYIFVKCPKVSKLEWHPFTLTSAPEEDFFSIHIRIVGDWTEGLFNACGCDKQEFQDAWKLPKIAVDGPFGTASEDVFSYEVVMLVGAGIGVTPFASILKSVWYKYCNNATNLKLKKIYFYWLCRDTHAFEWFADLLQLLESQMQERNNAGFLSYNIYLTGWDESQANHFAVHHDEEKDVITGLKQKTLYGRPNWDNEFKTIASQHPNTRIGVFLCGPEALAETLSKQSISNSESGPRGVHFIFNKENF

[19] = molecular target: NADPH oxidase 4 (Homo sapiens) (UniProt Q9NPH5); test: compounds shifting NOX4 Amplex Red fluorescence – cell-based, HEK293-NOX4, tetracycline-induced, NOX inhibitor project, primary screen (AID 1160); settings: HEK293-NOX4, Amplex Red H2O2 fluorescence, 45 min; higher = more signal, called active from +8 up or from −8 down
NADPH oxidase 4 (Homo sapiens), sequence (Q9NPH5 whole entry, looked up): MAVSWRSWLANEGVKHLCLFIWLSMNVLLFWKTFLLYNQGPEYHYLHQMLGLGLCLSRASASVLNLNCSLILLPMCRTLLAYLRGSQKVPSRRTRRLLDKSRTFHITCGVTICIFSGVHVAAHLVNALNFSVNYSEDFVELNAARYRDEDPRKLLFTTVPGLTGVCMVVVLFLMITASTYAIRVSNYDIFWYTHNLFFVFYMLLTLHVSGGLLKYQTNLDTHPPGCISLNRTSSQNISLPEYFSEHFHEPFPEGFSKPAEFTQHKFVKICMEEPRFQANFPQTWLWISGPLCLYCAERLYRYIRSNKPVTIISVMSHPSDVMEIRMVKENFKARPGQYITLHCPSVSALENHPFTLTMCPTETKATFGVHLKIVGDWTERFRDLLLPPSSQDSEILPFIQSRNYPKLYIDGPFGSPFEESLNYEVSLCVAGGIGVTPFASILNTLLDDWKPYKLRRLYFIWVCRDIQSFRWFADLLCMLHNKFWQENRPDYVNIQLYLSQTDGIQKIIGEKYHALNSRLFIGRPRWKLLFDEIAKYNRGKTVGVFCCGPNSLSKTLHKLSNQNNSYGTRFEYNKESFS

[20] = molecular target: NADPH oxidase 5 (Homo sapiens) (UniProt Q96PH1); test: compounds shifting NOX5 Amplex Red fluorescence – cell-based, HEK293-NOX5, NOX inhibitor project, primary screen (AID 1161); settings: HEK293-NOX5, ionomycin, 45 min, higher = more signal
NADPH oxidase 5 (Homo sapiens), sequence (Q96PH1 whole entry, looked up): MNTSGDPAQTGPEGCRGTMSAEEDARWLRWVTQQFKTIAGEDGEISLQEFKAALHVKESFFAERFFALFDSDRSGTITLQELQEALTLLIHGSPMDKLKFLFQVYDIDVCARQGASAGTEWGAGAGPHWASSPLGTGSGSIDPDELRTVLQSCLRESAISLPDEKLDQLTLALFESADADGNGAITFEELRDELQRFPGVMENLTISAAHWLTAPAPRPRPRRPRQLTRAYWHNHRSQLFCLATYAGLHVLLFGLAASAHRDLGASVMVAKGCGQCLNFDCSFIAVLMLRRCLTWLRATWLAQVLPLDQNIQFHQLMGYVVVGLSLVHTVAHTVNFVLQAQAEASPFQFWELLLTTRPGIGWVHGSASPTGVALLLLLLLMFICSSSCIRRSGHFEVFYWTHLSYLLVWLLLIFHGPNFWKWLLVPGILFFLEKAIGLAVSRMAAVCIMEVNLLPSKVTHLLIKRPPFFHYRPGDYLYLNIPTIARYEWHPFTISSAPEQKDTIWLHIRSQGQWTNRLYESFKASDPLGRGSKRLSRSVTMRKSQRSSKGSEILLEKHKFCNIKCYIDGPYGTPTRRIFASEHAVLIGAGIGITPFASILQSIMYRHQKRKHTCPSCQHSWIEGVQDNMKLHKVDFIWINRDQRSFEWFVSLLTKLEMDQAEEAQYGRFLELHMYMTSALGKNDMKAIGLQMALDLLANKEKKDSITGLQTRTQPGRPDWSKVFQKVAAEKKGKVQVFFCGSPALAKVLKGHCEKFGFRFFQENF

Row | SMILES | composite z-score [1] | z-score [2] | z-score [3] | z-score [4] | z-score [5] | composite z-score [6] | composite z-score [7] | composite z-score (Torsin-1A (Homo sapiens) [8]) | composite z-score (Torsin-1A (Homo sapiens) [9]) | composite z-score [10] | z-score [11] | composite z-score [12] | z-score [13] | z-score [14] | z-score [15] | z-score [16] | z-score [17] | z-score [18] | z-score [19] | z-score [20]
1 | CCCCCC1=C2CNC(CC(C)C)(C(=O)OC)C=C2C(C)C1=O (stereo not given) | -0.025 | -0.575 (inactive) | 0.661 (inactive) | 0.0041 (inactive) | 0.728 (inactive) | 0.428 | 0.0668 | -0.276 | -0.207 | -0.242 | -1.07 (inactive) | 0.172 | 1.5 (inactive) | -0.602 (inactive) | 0.836 (inactive) | 0.347 (inactive) | -0.245 | -0.0792 (inactive) | -0.636 (inactive) | -2.61
2 | O=C(NCC(O)CO)C1N=C(c2ccc(OCCCO)cc2)N(c2ccccc2)O1 (stereo not given) | 0.41 | -1.12 (inactive) | 2.56 (inactive) | 0.456 (inactive) | -0.442 (inactive) | -0.214 | -0.0468 | 0.975 | 0.682 | 1.27 | -0.0446 (inactive) | -0.316 | 13.5 (active) | 1.49 (inactive) | 0.257 (inactive) | 0.594 (inactive) | 0.0265 | -1.68 (inactive) | -1.05 (inactive) | -0.583
3 | CN(C)CCCCNC(=O)[C@H]1C[C@H]2C(=O)NCC(=O)N2[C@H]1c1ccc(O)cc1 | -0.311 | 0.153 (inactive) | 0.0384 (inactive) | -0.943 (inactive) | -0.489 (inactive) | -0.761 | -0.344 | -0.0276 | 1.07 | 1.57 | 0.327 (inactive) | -0.417 | 2.9 (inactive) | 0.552 (inactive) | 0.447 (inactive) | 0.3 (inactive) | -0.468 | 1.06 (inactive) | 1.09 (inactive) | 1.18
4 | COCCOC(=O)N1C(=O)[C@@]2(c3cc(C#CCC(C(=O)OC)C(=O)OC)ccc31)[C@H](c1ccc(O)cc1)N1[C@H](c3ccccc3)[C@H](c3ccccc3)OC(=O)[C@H]1[C@@H]2C(=O)Nc1nc2ccccc2s1 | 0.553 | -1.48 (inactive) | 0.164 (inactive) | -0.195 (inactive) | -0.521 (inactive) | 0.633 | 0.221 | 0.533 | 0.479 | 1.77 | 0.306 (inactive) | 0.251 | 2.75 (inactive) | 0.666 (inactive) | 0.34 (inactive) | 0.802 (inactive) | -0.286 | 1.1 (inactive) | -1.09 (inactive) | 0.698
5 | COCCCNC(=O)[C@@H]1c2ccccc2C(=O)N(Cc2ccc(OC(F)(F)F)cc2)[C@H]1c1ccc(CO)cc1 | 0.53 | -0.429 (inactive) | 0.0789 (inactive) | 0.674 (inactive) | 0.0988 (inactive) | -0.0096 | -0.0221 | 0.0966 | 0.281 | 1.09 | -0.771 (inactive) | 0.0271 | 1.93 (inactive) | 0.566 (inactive) | 0.913 (inactive) | 0.303 (inactive) | 0.0296 | -0.385 (inactive) | 0.915 (inactive) | 1.91
6 | CN(C)CCCC[C@@H]1NC(=O)[C@H]2C[C@@H](C(=O)O)[C@@H](c3ccc(O)cc3)N2C1=O | 0.938 | -2.41 (inactive) | 0.294 (inactive) | 0.419 (inactive) | -0.457 (inactive) | 3.44 | 1.98 | 2.77 | 3.27 | 2.17 | 2.2 (inactive) | 2.57 | 3.21 (inactive) | 0.73 (inactive) | -2.43 (inactive) | -0.849 (inactive) | 0.651 | 0.485 (inactive) | -1.06 (inactive) | 1.4
7 | C=C(CCCC)C(=O)CC[C@H](OC(=O)c1ccccc1-c1ccccc1C(=O)O)c1ccc(OCCO)cc1 | 0.475 | -1.19 (inactive) | -1.5 (inactive) | -0.35 (inactive) | 2.12 (inactive) | -0.092 | 0.0614 | 0.374 | 0.204 | 1.91 | 0.418 (inactive) | -0.199 | 12.3 (active) | 1.38 (inactive) | 1.49 (inactive) | 0.847 (inactive) | -0.265 | 0.135 (inactive) | -0.406 (inactive) | -1.59
8 | C=C(CCCC)C(=O)CC[C@@H](OC(=O)c1ccccc1-c1ccccc1C(=O)O)c1ccccc1OCCO | 0.0726 | -1.62 (inactive) | -0.131 (inactive) | 6.69 (inactive) | 2.06 (inactive) | -0.34 | -0.157 | 1.21 | 0.818 | 1.56 | 0.414 (inactive) | -0.0003 | 6.1 (inactive) | 0.148 (inactive) | -0.138 (inactive) | -1.14 (inactive) | 0.332 | 1.78 (inactive) | 0.0357 (inactive) | -1.39
9 | Cc1ccc(S[C@]2(C(=O)NC(C)C)CC(=O)N(C3CCCCC3)[C@@H]2c2ccc(CO)cc2I)cc1 | 0.0335 | -3.94 (inactive) | -1.17 (inactive) | -0.608 (inactive) | 0.74 (inactive) | 1.46 | -0.0589 | 1.21 | 2.76 | 1.95 | 0.497 (inactive) | -0.0564 | 6.28 (inactive) | 1.47 (inactive) | 1.18 (inactive) | 0.916 (inactive) | -0.052 | 0.877 (inactive) | 0.292 (inactive) | 1.89
